PubChem BioAssay (EPA / NIEHS)
Active and inactive are the calls of the source. How the source made its calls: active means hit-call score of the fitted dose curve at least 0.9, where 1 is the maximum; inactive means score below 0.9.

What was measured:
Conditions in all cases: mRNA level, 48 h; actives raise or lower the signal
[1] = read-out: NAD(P)H dehydrogenase [quinone] 1 (NQO1), NQO1 (gene 1728); experiment: LTEA_HepaRG_NQO1: Life Technologies and Expression Analysis (LTEA) Assay for NAD(P)H dehydrogenase [quinone] 1 (NQO1) using HepaRG (AID 2283526)
How it was run: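 NQO1 transcript induction or loss measured by TaqMan qRT-PCR, referenced to three housekeeping genes and fitted bidirectionally against 0.5% DMSO. HepaRG cultures exposed 48 h, duplicate, eight-point half-log series, top 100 uM.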

[2] = read-out: Nuclear factor erythroid 2-related factor 2 (Homo sapiens) (UniProt Q16236); experiment: LTEA_HepaRG_NFE2L2: Life Technologies and Expression Analysis (LTEA) Assay for Nuclear factor erythroid 2-related factor 2 (NFE2L2) Transcription Factor using HepaRG (AID 2283527)
How it was run: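 Human liver HepaRG line treated in duplicate for 48 h with an eight-point series topping at 100 uM. Gene expression of NFE2L2 by qRT-PCR, bidirectionally fitted against the vehicle control.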

[3] = read-out: succinate dehydrogenase complex iron sulfur subunit B (SDHB), SDHB (gene 6390); experiment: LTEA_HepaRG_SDHB: Life Technologies and Expression Analysis (LTEA) Assay for succinate dehydrogenase complex iron sulfur subunit B (SDHB) using HepaRG (AID 2283528)
How it was run: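 SDHB transcript level read by TaqMan qRT-PCR, housekeeping-normalised (ACTB, GAPDH, POLR2A), after 48 h chemical treatment of plated HepaRG cells; eight concentrations top 100 uM, half-log steps, 0.5% DMSO, duplicates; fitted both directions against DMSO.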

[4] = read-out: Signal transducer and activator of transcription 3 (Homo sapiens) (UniProt P40763); experiment: LTEA_HepaRG_STAT3: Life Technologies and Expression Analysis (LTEA) Assay for Signal transducer and activator of transcription (STAT3) using HepaRG (AID 2283529)
How it was run: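 In this transcriptional endpoint, HepaRG cultures receive test chemicals at up to 100 uM for 48 h, tested in duplicate. STAT3 mRNA is normalized to ACTB, GAPDH and POLR2A.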

[5] = read-out: solute carrier (SLCO1B1), SLCO1B1 (gene 10599); experiment: LTEA_HepaRG_SLCO1B1: Life Technologies and Expression Analysis (LTEA) Assay for solute carrier (SLCO1B1) using HepaRG (AID 2283530)
How it was run: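 SLCO1B1 transcript read by qRT-PCR (Fluidigm arrays), normalized to three housekeeping genes, after 48 h chemical exposure of HepaRG cells; bidirectional concentration-response fitting versus 0.5% DMSO baseline. Eight-point half-log series, maximum 100 uM.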

[6] = read-out: sulfotransferase 2A1 (SULT2A1), SULT2A1 (gene 6822); experiment: LTEA_HepaRG_SULT2A1: Life Technologies and Expression Analysis (LTEA) Assay for sulfotransferase 2A1 (SULT2A1) using HepaRG (AID 2283531)
How it was run: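 HepaRG, 48 h chemical exposure, 8-pt half-log curve from 100 uM in 0.5% DMSO, duplicates. Readout: TaqMan qRT-PCR of SULT2A1 mRNA, housekeeping-normalized. Bidirectional fit vs DMSO baseline.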

[7] = read-out: Transforming Growth Factor (TGFA), TGFA (gene 7039); experiment: LTEA_HepaRG_TGFA: Life Technologies and Expression Analysis (LTEA) Assay for Transforming Growth Factor (TGFA) using HepaRG (AID 2283532)
How it was run: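 Gene expression of TGFA was quantified by qRT-PCR after human HepaRG cells were treated for 48 h with test chemicals (eight concentrations, highest 100 uM, 0.5% DMSO). Activity in either direction was fitted relative to DMSO.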

[8] = read-out: Transforming Growth Factor (TGFB1), TGFB1 (gene 7040); experiment: LTEA_HepaRG_TGFB1: Life Technologies and Expression Analysis (LTEA) Assay for Transforming Growth Factor (TGFB1) Transporter using HepaRG (AID 2283533)
How it was run: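 qRT-PCR readout of TGFB1 transcript in HepaRG lysates, normalized to three housekeeping genes; gain or loss of signal fitted relative to 0.5% DMSO vehicle. Exposure: 48 h, 8-point curve from 100 uM, duplicate wells.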

TIMP1, TIMP1 (gene 7076) = experiment: LTEA_HepaRG_TIMP1: Life Technologies and Expression Analysis (LTEA) Assay for TIMP1 using HepaRG (AID 2283534);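 further: TaqMan qRT-PCR signal normalized to ACTB GAPDH and POLR2A housekeeping genes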
How it was run: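 HepaRG, 48 h exposure, 8-pt half-log series from 100 uM in 0.5% DMSO, duplicates; TIMP1 transcript by Fluidigm qRT-PCR, housekeeping-normalized; bidirectional curve fit vs DMSO baseline.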

Nuclear factor erythroid 2-related factor 2 (Homo sapiens), sequence (Q16236 whole entry, looked up): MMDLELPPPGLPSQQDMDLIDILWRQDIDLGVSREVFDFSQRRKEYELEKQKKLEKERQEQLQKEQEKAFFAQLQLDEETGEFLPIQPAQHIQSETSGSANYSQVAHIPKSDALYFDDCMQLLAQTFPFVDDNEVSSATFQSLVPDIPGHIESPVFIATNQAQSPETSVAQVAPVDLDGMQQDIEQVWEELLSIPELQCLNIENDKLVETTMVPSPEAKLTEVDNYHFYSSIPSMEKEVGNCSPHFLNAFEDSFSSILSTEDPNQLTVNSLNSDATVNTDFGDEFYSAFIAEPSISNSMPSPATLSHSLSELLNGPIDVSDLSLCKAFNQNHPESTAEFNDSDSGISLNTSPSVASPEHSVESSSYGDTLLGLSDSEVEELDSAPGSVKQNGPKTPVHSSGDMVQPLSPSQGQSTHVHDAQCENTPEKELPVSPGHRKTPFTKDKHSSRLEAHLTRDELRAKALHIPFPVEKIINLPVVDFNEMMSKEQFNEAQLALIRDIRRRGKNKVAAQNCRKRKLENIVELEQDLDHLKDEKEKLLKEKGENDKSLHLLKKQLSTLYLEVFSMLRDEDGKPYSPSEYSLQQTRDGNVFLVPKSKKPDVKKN
Signal transducer and activator of transcription 3 (Homo sapiens), sequence (P40763 whole entry, looked up): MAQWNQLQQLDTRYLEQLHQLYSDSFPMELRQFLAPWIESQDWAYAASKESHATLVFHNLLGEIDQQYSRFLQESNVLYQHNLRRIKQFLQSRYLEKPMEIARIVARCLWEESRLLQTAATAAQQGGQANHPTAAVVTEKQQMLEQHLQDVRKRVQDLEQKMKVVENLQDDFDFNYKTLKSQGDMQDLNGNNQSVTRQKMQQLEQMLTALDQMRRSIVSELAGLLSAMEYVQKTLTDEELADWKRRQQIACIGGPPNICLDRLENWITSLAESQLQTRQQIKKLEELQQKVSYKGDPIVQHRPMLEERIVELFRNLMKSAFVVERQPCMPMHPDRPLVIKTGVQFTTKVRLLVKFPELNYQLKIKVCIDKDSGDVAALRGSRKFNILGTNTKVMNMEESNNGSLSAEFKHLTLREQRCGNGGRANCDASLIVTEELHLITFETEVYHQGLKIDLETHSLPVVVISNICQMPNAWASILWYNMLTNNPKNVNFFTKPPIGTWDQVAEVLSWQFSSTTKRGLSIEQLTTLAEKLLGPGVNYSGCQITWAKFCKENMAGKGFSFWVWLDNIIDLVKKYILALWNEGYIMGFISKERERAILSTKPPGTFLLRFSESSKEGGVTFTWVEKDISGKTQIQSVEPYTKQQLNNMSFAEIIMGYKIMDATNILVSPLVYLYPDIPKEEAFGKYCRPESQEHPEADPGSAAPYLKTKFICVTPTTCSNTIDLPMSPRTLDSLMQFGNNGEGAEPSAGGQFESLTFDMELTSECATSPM

SMILES | outcome [1] | outcome [2] | outcome [3] | outcome [4] | outcome [5] | outcome [6] | outcome [7] | outcome [8] | outcome (TIMP1, TIMP1 (gene 7076)) | AC50 [1] | AC50 [6] | AC50 [5] | AC50 [2] | AC50 [8] | AC50 [4]
Nc1ccc([N+](=O)[O-])cc1 | inactive | inactive | inactive | inactive | inactive | inactive | inactive | inactive | inactive | – | – | – | – | – | –
CN(C)C(=O)Nc1ccc(Cl)cc1 | inactive | inactive | inactive | inactive | inactive | inactive | inactive | inactive | inactive | – | – | – | – | – | –
Cc1ccc(N=C=O)cc1N=C=O | – | inactive | inactive | inactive | inactive | – | inactive | inactive | inactive | 38.9 µM (active) | 31.4 µM (active) | – | – | – | –
[O-][Cl+]O | inactive | inactive | inactive | inactive | inactive | inactive | inactive | inactive | inactive | – | – | – | – | – | –
Oc1ccc2ccc3cccc4ccc1c2c34 | inactive | inactive | inactive | inactive | inactive | inactive | inactive | inactive | inactive | – | – | – | – | – | –
c1ccc(C2CO2)cc1 (configuration not stated) | inactive | inactive | inactive | inactive | inactive | inactive | inactive | inactive | – | – | – | – | – | – | –
[As]#[In] | inactive | inactive | inactive | inactive | inactive | inactive | inactive | inactive | inactive | – | – | – | – | – | –
CN(C)[C@@H]1C(=O)C(C(N)=O)=C(O)[C@@]2(O)C(=O)C3=C(O)c4c(O)cccc4[C@@](C)(O)[C@H]3C[C@@H]12 | inactive | inactive | inactive | inactive | inactive | inactive | inactive | inactive | inactive | – | – | – | – | – | –
CCN(CC)N=O | inactive | inactive | inactive | inactive | inactive | inactive | inactive | inactive | inactive | – | – | – | – | – | –
O=P(OCCCl)(OCCCl)OCCCl | inactive | inactive | inactive | inactive | inactive | inactive | inactive | inactive | inactive | – | – | – | – | – | –
C[C@]12C=CC3=C4CCC(=O)C=C4CC[C@H]3[C@@H]1CC[C@@H]2O | inactive | inactive | inactive | inactive | – | – | inactive | inactive | inactive | – | 81.8 µM (active) | 9.92 µM (active) | – | – | –
CC(C)(C)C(O)(CCc1ccc(Cl)cc1)Cn1cncn1 (configuration not stated) | inactive | – | inactive | inactive | inactive | – | inactive | – | inactive | – | 80.2 µM (active) | – | 50 µM (active) | 50 µM (active) | –
O=Cc1ccco1 | inactive | inactive | inactive | inactive | inactive | inactive | inactive | inactive | inactive | – | – | – | – | – | –
ClCCOCCCl | inactive | inactive | inactive | inactive | inactive | inactive | inactive | inactive | inactive | – | – | – | – | – | –
CN(C)c1ccccc1 | inactive | inactive | inactive | inactive | inactive | inactive | inactive | inactive | inactive | – | – | – | – | – | –
COC(=O)Nc1nc2ccccc2[nH]1 | inactive | inactive | inactive | inactive | inactive | inactive | inactive | inactive | inactive | – | – | – | – | – | –
CCC(C)c1ccc(O)cc1 (configuration not stated) | inactive | inactive | inactive | – | inactive | inactive | inactive | inactive | inactive | – | – | – | – | – | 361 nM (active)
CCCCCOC(=O)c1ccccc1C(=O)OCCCCC | inactive | inactive | inactive | inactive | inactive | inactive | inactive | inactive | inactive | – | – | – | – | – | –
C1=Cc2cccc3cccc1c23 | inactive | inactive | inactive | inactive | inactive | inactive | inactive | inactive | inactive | – | – | – | – | – | –
C[N+](C)(C)CC1CO1 (configuration not stated) | inactive | inactive | inactive | inactive | inactive | inactive | inactive | inactive | inactive | – | – | – | – | – | –
CCC12COCN1COC2 | inactive | inactive | inactive | inactive | inactive | inactive | inactive | inactive | inactive | – | – | – | – | – | –
CCOc1cccc(C2(N3CCN(c4ccccc4)CC3)CCC(C)CC2)c1 (configuration not stated) | inactive | inactive | inactive | inactive | inactive | inactive | inactive | inactive | inactive | – | – | – | – | – | –
